Here are results for 40 compounds from PubChem BioAssay (NCI).

The panel holds about 79,000 compounds, 15% with a hit somewhere; the sample as a whole holds those more often. Values without a mark were called inactive. Active and inactive are the calls of the source. Cut-off read from the data, not from the text of the source: active = growth inhibition above about 70%; inactive = the rest.

The nature of one assay: NCI Yeast Anticancer Drug Screen. Data for the rad50 strain (AID 155).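 Note: 0% = growth of vehicle-only cultures of the same strain.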 The note with it: S. cerevisiae rad50 strain growth inhibition; at 50.0 µM; active compounds read high. The method in brief: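 Growth of the mutant yeast was measured after compound exposure and referenced to vehicle-treated cultures.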
For the compound `Cc1cc(C)c(N(C)C(=O)CCC(=O)O)c(Br)c1`, the growth inhibition was 3.1%.

Turning to `COc1cc(NCCN=C(N)NC#N)c2ncccc2c1`, the growth inhibition was 0.95%. Regarding `CCOC(=O)c1ccc(-c2ccc(C(=O)OCC)cc2[N+](=O)[O-])c([N+](=O)[O-])c1`, the growth inhibition is 14.8%. Same read-out and setting: for `Cc1ccc(S(=O)(=O)OCC(C)(C)CC#N)cc1` the value was 10.9%; for `C1C[OH+]CCNCC[OH+]CC[OH+]CCN1.[Cl-].[Pt+4]`, -14.5%. On the same count and under the same terms, in the case of `COc1cc(OC)c(/C=C2\N=C(C)N(Nc3nnc(NN4C(=O)/C(=C/c5c(OC)cc(OC)cc5OC)N=C4C)c4ccccc34)C2=O)c(OC)c1` it was -0.15%; in that of `O=C1/C(=N\O)C2CCC1C2` (centres undefined), -11.2%; in that of `CCOC(=O)c1ccc(NC(=O)Nc2cc(Cl)ccc2OC)cc1`, 4%. On the same count and under the same terms, for `O=C(O)CCc1ccc2c(c1)CC1(Cc3ccccc3C1)C2` the value was 26.1%; for `COc1ccc(C(=CCC(C)C2CCC3[C@@H]4C(OC(C)=O)CC5CC(OC(C)=O)CC[C@]5(C)C4CC(OC(C)=O)[C@]23C)c2ccc(OC)cc2)cc1` (some centres undefined), 1.2%. As for `CC1=CC(C)(C)N=C2SC(c3ccc(N)cc3)=NN12`, the growth inhibition was 25%. Turning to `CN(C)c1ccc(/C=C/C(=O)/C=C/c2ccc(N(C)C)cc2)cc1`, the growth inhibition is -13.5%. Still for that read-out and setting: for `O=C(Nc1ccc(Cl)cc1Cl)C(=O)C(C(=O)c1ccncc1)C1OC(=O)c2ccccc21` (centres undefined) the value was -1%; for `OCCCOCc1ccccc1`, 39.8%; for `COc1cc(NCC2COc3c(ccc(OC)c3OC)C2=O)c([N+](=O)[O-])cc1OC` (centres undefined), 9.35%. Same read-out and setting: for `CC(C)(C)/C=C/N=NNc1ccccc1C(=O)NC(C)(C)C` the value was 9.5%; for `CC(=O)OCC(OC(C)=O)C(OC(C)=O)C(OC(C)=O)c1cnn(-c2ccccc2)n1` (centres undefined), 4.05%; for `NCCCc1ccc(C(=O)O)cc1`, -23.8%.

For the compound `CCOC(=O)Nn1c(C)nnc1CC#N`, the growth inhibition was -3.05%. The same measure, in the same setting: in the case of `CC(=O)/C=C/CCC(=O)/C=C/C(=O)OC(CCC(=O)/C=C/C(=O)O)CC(C)=O` (centres undefined) it was -5.25%; in that of `Cc1cc2nc(CCC(=O)O)c(=O)[nH]c2cc1C`, -22.4%; in that of `CCOc1ccc(NC(=O)C2=C(C)NC(C)=C(C(=O)Nc3ccc(OCC)cc3)C2c2ccccc2)cc1`, -22.9%.

For the compound `CCOC(=O)C(C)(C)Oc1ccc2c(-c3ccc(Cl)cc3)cc(=O)oc2c1`, the growth inhibition is 9.05%.

With `Cc1ccc(N=C2N=C(N3CC(C)OC(C)C3)c3ccccc32)cc1` (centres undefined), the growth inhibition was -12.9%.

The next assay in a line: NCI Yeast Anticancer Drug Screen. Data for the sgs1 mgt1 strain (AID 161).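 Note: 0% = growth of cultures given vehicle only.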 Conditions: S. cerevisiae sgs1 mgt1 strain, at 50.0 µM, active compounds read high. The method in brief:
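Test agents were incubated with a DNA-repair-mutant yeast strain. Growth was then read and compared against vehicle-treated controls.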
With `CCCCCNC(=O)c1csc(-c2csc(CCNC(C)=O)n2)n1`, the growth inhibition was 4.7%. Still for that read-out and setting: for `COc1ccc(-c2oc3cc(OC)c(OC)c(OC)c3c(=O)c2O)cc1O` the value was 77.6% (active).

With `CC1=C(C(=O)NN)CC/C1=N\N`, the growth inhibition is -11.5%. For `O=[N+]([O-])c1ccc(N/N=C(/c2ccc3ccccc3c2)c2ccccc2F)c([N+](=O)[O-])c1`, the growth inhibition is -12.2%. Take `Nc1ccn(C2CC(F)C(CO)O2)c(=O)n1` (centres undefined): the growth inhibition is 17.2%. On the same count and under the same terms, in the case of `Cc1cn(-c2c(C)c(C)c(-n3c(C)ccc3C)c(C)c2C)cc1C` it was -6.2%; in that of `CC(O)CSCC(C)O` (centres undefined), -16.7%; in that of `CCOC(=O)C(=CNC(=S)Nc1ccc(Cl)c(Cl)c1)C(=O)OCC`, 59.7%. Consider `COc1ccccc1N(CN1C(=O)CCC1C(=O)O)C(C)=O` (centres undefined), for which the growth inhibition was -4%. On the same count and under the same terms, for `CC1=CC(C)(C)Nc2ccccc21` the value was -8.95%; for `Cc1ccc(N=NC2=C3Sc4ccccc4N=C2N(c2ccc(Br)cc2)C(=S)N3c2ccc(Cl)cc2)cc1`, -21.4%.

`CCN(CC)C(=S)N1CCCCC1`: the growth inhibition was -14.2%. On the same count and under the same terms, for `O=C(c1cccc([N+](=O)[O-])c1)N1CCOCC1` the value was 1.45%.

As to `Cc1ccc(N2C(=O)/C(=C/c3ccc(N(CCC#N)CCC#N)cc3)CC2(O)c2ccccc2)cc1` (centres undefined), the growth inhibition was -38.3%. Still for that read-out and setting: for `O=C(c1cc([N+](=O)[O-])cc([N+](=O)[O-])c1)N1CCCC1` the value was -2.75%; for `CCOc1ccc(NC(=O)c2cccc(C(=O)Nc3ccc(OCC)cc3)c2)cc1`, -8.15%; for `Cc1cc(C)c(N(C)C(=O)CCC(=O)O)c(Br)c1`, -13.2%. For `COc1cc(NCCN=C(N)NC#N)c2ncccc2c1`, the growth inhibition is -0.7%. Same read-out and setting: in the case of `CCOC(=O)c1ccc(-c2ccc(C(=O)OCC)cc2[N+](=O)[O-])c([N+](=O)[O-])c1` it was 11.8%; in that of `Cc1ccc(S(=O)(=O)OCC(C)(C)CC#N)cc1`, 35.9%; in that of `C1C[OH+]CCNCC[OH+]CC[OH+]CCN1.[Cl-].[Pt+4]`, 1.55%. Turning to `COc1cc(OC)c(/C=C2\N=C(C)N(Nc3nnc(NN4C(=O)/C(=C/c5c(OC)cc(OC)cc5OC)N=C4C)c4ccccc34)C2=O)c(OC)c1`, the growth inhibition is -12.8%. The same measure, in the same setting: for `O=C1/C(=N\O)C2CCC1C2` (centres undefined) the value was 0.3%. Consider `CCOC(=O)c1ccc(NC(=O)Nc2cc(Cl)ccc2OC)cc1`, for which the growth inhibition is 21%. With `O=C(O)CCc1ccc2c(c1)CC1(Cc3ccccc3C1)C2`, the growth inhibition was 61.2%.

With `COc1ccc(C(=CCC(C)C2CCC3[C@@H]4C(OC(C)=O)CC5CC(OC(C)=O)CC[C@]5(C)C4CC(OC(C)=O)[C@]23C)c2ccc(OC)cc2)cc1` (some centres undefined), the growth inhibition is -7.9%. On the same count and under the same terms, in the case of `CC1=CC(C)(C)N=C2SC(c3ccc(N)cc3)=NN12` it was 3.55%; in that of `CN(C)c1ccc(/C=C/C(=O)/C=C/c2ccc(N(C)C)cc2)cc1`, -13.8%. `O=C(Nc1ccc(Cl)cc1Cl)C(=O)C(C(=O)c1ccncc1)C1OC(=O)c2ccccc21` (centres undefined): the growth inhibition was -29.2%. As for `OCCCOCc1ccccc1`, the growth inhibition is 30.9%. Still for that read-out and setting: in the case of `COc1cc(NCC2COc3c(ccc(OC)c3OC)C2=O)c([N+](=O)[O-])cc1OC` (centres undefined) it was 8.15%; in that of `CC(C)(C)/C=C/N=NNc1ccccc1C(=O)NC(C)(C)C`, 1.8%; in that of `CC(=O)OCC(OC(C)=O)C(OC(C)=O)C(OC(C)=O)c1cnn(-c2ccccc2)n1` (centres undefined), -20%. Take `NCCCc1ccc(C(=O)O)cc1`: the growth inhibition is -0.5%.

As to `CCOC(=O)Nn1c(C)nnc1CC#N`, the growth inhibition is -8.1%.

Consider `CC(=O)/C=C/CCC(=O)/C=C/C(=O)OC(CCC(=O)/C=C/C(=O)O)CC(C)=O` (centres undefined), for which the growth inhibition was -18.4%. In the case of `Cc1cc2nc(CCC(=O)O)c(=O)[nH]c2cc1C`, the growth inhibition was -4.05%.

As to `CCOc1ccc(NC(=O)C2=C(C)NC(C)=C(C(=O)Nc3ccc(OCC)cc3)C2c2ccccc2)cc1`, the growth inhibition is -20.9%. For `CCOC(=O)C(C)(C)Oc1ccc2c(-c3ccc(Cl)cc3)cc(=O)oc2c1`, the growth inhibition is -2.5%. Same read-out and setting: for `Cc1ccc(N=C2N=C(N3CC(C)OC(C)C3)c3ccccc32)cc1` (centres undefined) the value was -15.6%.
